# Measurements published in PubChem BioAssay AID651582 (Sanford-Burnham Center for Chemical Genomics, 2012).
# Out of some 230,000 compounds screened, about 1,500 (0.65%) were called active.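 The calls were made as follows: active = pattern-corrected inhibition of lipid staining of at least 50% with the nuclear-stain viability signal not falling by more than 50%; inactive = the rest, inconclusive results apart.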 What follows is part of a selection rich in actives, with near analogues and random picks from the rest.
# Assay: TAG lipid buildup reduction in H9c2 cells – cell-based, uHTS, fluorescence, primary screen (AID 651582);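 as to inhibition: 0% = DMSO wells and 100% = triacsin C control wells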
# Settings: Nile Red lipid (TAG) fluorescence, at 12.5 µM, cells loaded with 200 µM oleic acid; DAPI nuclei signal change (viability), lower = more cytotoxic: measured here: DAPI nuclei count viability; inhibition: stronger effect = higher value
Compound,"DAPI nuclei signal change (viability), lower = more cytotoxic",inhibition
COc1ccc2sc(-c3ccc(S(C)(=O)=O)cc3)c(C#Cc3cncn3C)c2c1,54.1%,93.5% (active)
CCCCCCCCNS(=O)(=O)CCNC1CCCCC1,-4.65%,5.91% (inactive)
COc1ccc(CN2CCN(C(=O)c3cc(C4CC4)nn3-c3ccccc3)CC2)cc1F,-2%,7.6% (inactive)
COc1ccc(C(=O)N2CCCCC2c2cc(C(=O)Nc3ccc(F)c(Cl)c3)no2)cc1 (stereo not drawn),-1.17%,2.9% (inactive)
C=CCNC(=S)N/N=C/c1ccc(C)s1,-18.5%,56% (active)
O=[N+]([O-])c1cccc(C=NN=Cc2ccccc2O)c1,-6.09%,3.14% (inactive)
C/C(=N\Nc1ccc(Cl)nn1)c1ccccc1O,-30.3%,59.1% (active)
COCCNc1ncnc2c1ncn2[C@H]1CN(CCN2CCOCC2)C[C@@H](CO)O1,-0.911%,0.573% (inactive)
CC1(c2ccccc2)CC(C)(C)N(C(=O)c2cc([N+](=O)[O-])cc([N+](=O)[O-])c2)c2ccccc21 (stereo not drawn),-2.38%,54.1% (active)
CCS(=O)(=O)c1cc([N+](=O)[O-])c(Sc2ccccc2N)s1,-4.87%,14.6% (inactive)
COc1ccc(S(=O)(=O)N(C)C)cc1NC(=O)COC(=O)c1n[nH]c2ccccc12,-4.57%,4.68% (inactive)
COc1cc(C(O)c2nc(-c3cnn(C)c3)cs2)ccc1F (stereo not drawn),-5.42%,-0.779% (inactive)
O=C(Nc1nc2ccc([N+](=O)[O-])cc2s1)c1ccncc1,12.5%,-10.5% (inactive)
CNc1cncc(-c2ccc(NS(C)(=O)=O)cc2)n1,-24.4%,24.8% (inactive)
O=C1c2ccccc2C(=O)c2c1cccc2N1CCN(C/C=C/c2ccccc2)CC1,3.54%,59.1% (active)
COC(=O)c1ccc(C)c(NC(=O)Cn2c(C)csc2=O)c1,5.24%,-8.36% (inactive)
CCc1nc2c(OCc3ccc(F)c(F)c3)cccn2c1N(C)C(=O)c1ccco1,-19.3%,7.19% (inactive)
CCN1C(=O)/C(=C\N2CCOCC2)SC1=S,1.56%,1.92% (inactive)
COc1ccc(-c2cc(NC=O)c3ncc(-c4cc(OC)c(OC)c(OC)c4)n3c2)c(OC)c1,-24.8%,52.6% (active)
CN(C(=O)c1cccc(NC(=O)Cc2ccc(NC(=O)C3CCN(C(=O)C4CCCCC4)CC3)cc2)c1)C1CCC1,-0.027%,-1.1% (inactive)
CCCOC(=O)c1[nH]c2c(c1C)C(=O)CC(c1cc(OC)c(OC)c(OC)c1)C2 (stereo not drawn),-10.1%,-26.3% (inactive)
OCc1ccc(OCCCOc2cccc3cccnc23)cc1,12.3%,-32.6% (inactive)
O=C(CCl)N(Cc1cccc([N+](=O)[O-])c1)c1cccc(Cl)c1,0.0094%,53.5% (active)
CCN(CC)C(=O)CN(c1cccc([N+](=O)[O-])c1)S(=O)(=O)c1ccccc1,-11.2%,5.09% (inactive)
COc1cc(Cn2c3ccc(NC(=O)CC(C)c4ccccc4)cc3c(=O)n2C)ccc1F (stereo not drawn),6.84%,4.12% (inactive)
Cn1c(CCN2CCN(c3ccccn3)CC2)nc2cc(NS(=O)(=O)c3ccc(F)cc3)ccc21,6.59%,-5.66% (inactive)
CC(=O)c1cccc(-c2cnc3c(NC=O)cc(-c4cccc(C(=O)N(C)C)c4)cn23)c1,-7.72%,11.7% (inactive)

Compound,"DAPI nuclei signal change (viability), lower = more cytotoxic",inhibition
C=C1CCC(N(O)c2cc(C)on2)C(=C)CCC2C1CC2(C)C (stereo not drawn),2.7%,-2.19% (inactive)
O=C1/C(=C/c2cccs2)CCc2ccccc21,3.51%,-10.1% (inactive)
O=C(CN1C(=O)NC2(CCCCCC2)C1=O)NCc1ccc(F)cc1,0.843%,-2.12% (inactive)
CC1(C(=O)NCc2ccco2)Cc2c(-c3ccc4c(c3)OCO4)ccnc2O1 (stereo not drawn),-35.6%,52.2% (active)
C=CC(=O)Nc1ccc(Nc2ccnc(Nc3ccc(N4CCN(C)CC4)cc3)n2)cc1,-47%,88.2% (active)
COC(=O)c1ccc(NCc2cc(O)ccc2O)cc1,-40.6%,54.7% (active)
COc1cccc(NC(=O)CN(C)C(=O)c2ccccc2CCc2ccccc2)c1,-2.81%,1.2% (inactive)
O=C(CN1CCN(Cc2ccccc2)CC1)NC(c1ccccc1)c1ccccc1,4.91%,-87.5% (inactive)
COc1cc(C#Cc2ccc3cc(CCCO)oc(=O)c3c2)cc(OC)c1,-19.9%,46.6% (inactive)
O=C(Nc1nc2c(F)cc(F)cc2s1)C1COc2ccccc2O1 (stereo not drawn),-6.26%,-0.591% (inactive)
CCN(CC)CCN(C(=O)c1ccc2c(c1)CCCC2)c1nc2c(OC)cccc2s1,40%,-1.62% (inactive)
CCCC[C@H]1COCCS(=O)(=O)N1Cc1cccc(Cl)c1,-5.51%,5.89% (inactive)
COc1ccc(S(=O)(=O)N2CCCCC2c2cc(C(=O)NCc3ccc(F)cc3)no2)cc1 (stereo not drawn),-7.14%,11.8% (inactive)
CC1C(=O)N(Cc2cn(CC3CCCCC3)nn2)CCS(=O)(=O)N1Cc1ccc(-c2cccc(N(C)C)c2)cc1 (stereo not drawn),-0.553%,-17.1% (inactive)
O=C(CSc1c2c(nc3ccc(Cl)cc13)CCCC2)NCc1ccco1,13.7%,2.61% (inactive)
O=C(NCc1nnnn1-c1ccc(Cl)cc1)c1ccc2c(c1)OCO2,1.1%,-6.02% (inactive)
O=C(CSc1n[nH]c(=O)n1-c1ccccc1)Nc1ccccc1C(F)(F)F,4.07%,6.49% (inactive)
CC(=O)Oc1ccc(Cn2c(C)c(C(=O)NCc3ccc(C#N)cc3)sc2=O)cc1,-0.306%,-4.77% (inactive)
CC(=O)NCc1ccc(-c2csc(NC(=O)CCCc3nc4ccccc4c(=O)[nH]3)n2)cc1,0.981%,12% (inactive)
O=C(Nc1ccc2oc(-c3ccc4ccccc4c3)nc2c1)c1cccs1,21.1%,33% (inactive)
Cc1cs/c(=N\N=C\c2ccc(O)cc2)n1Cc1ccco1,-3.51%,-2.08% (inactive)
CC(=O)c1ccc(Oc2cc(C)nc(-n3nc(C)cc3C)n2)cc1,-32.4%,61.3% (active)
COc1ccc(C(CNC(=O)c2cccc(S(=O)(=O)Nc3ccc(Br)cc3)c2)N(C)C)cc1 (stereo not drawn),7.9%,-15.7% (inactive)
COc1ccc(C(=O)NCc2ccccc2C)cc1S(=O)(=O)NC1CCCC1,1.26%,-5.94% (inactive)
COc1cc(Cl)c(C)cc1NC(=O)CSc1nnc(CN2CCCC2)o1,4.62%,1.12% (inactive)
Nc1ccccc1Sc1ccc(C(F)(F)F)cc1[N+](=O)[O-],8.68%,-15.4% (inactive)
COC(C[C@H](O)CC(=O)[C@@H](C)OCc1ccccc1)OC,5.4%,-8.13% (inactive)

Compound,"DAPI nuclei signal change (viability), lower = more cytotoxic",inhibition
COc1ccc(NC(=O)C(=O)NCC(=O)Nc2cccc(C(F)(F)F)c2)cc1,-2.54%,4.19% (inactive)
COc1ccc(CCNC(=O)CCCCn2c(=O)[nH]c3ccccc3c2=O)cc1OC,-8.64%,21.8% (inactive)
O=C(Nc1ccccc1Cl)Nc1cccc2cccnc12,2.86%,20.5% (inactive)
O=C(NCCN1CCOCC1)c1cc(-c2cccs2)nc2ccccc12,34.9%,13.5% (inactive)
CCCC(=O)N1CCC1(C)C(=O)NS(=O)(=O)c1ccc(Cl)cc1 (stereo not drawn),2.06%,6.55% (inactive)
COC(=O)c1ccc(-c2c(-c3ccccc3)ncc3cc(OC)c(OC)cc23)cc1,-46.2%,70.6% (active)
CCCCc1ccc(NS(=O)(=O)c2cccc(C(=O)N3CCCN(C)CC3)c2)cc1,4.43%,-11.5% (inactive)
Cc1ccc(-c2nc3ccccc3[nH]2)cc1NC(=O)c1sc2ccccc2c1Cl,17.5%,58.3% (active)
CC1(C(=O)NCc2ccc(F)c(F)c2)Cc2c(-c3ccc4c(c3)OCO4)ccnc2O1 (stereo not drawn),-30.3%,36.2% (inactive)
COc1ccc(NC(=O)CN(C)CC(=O)Nc2cccc(C(F)(F)F)c2)cc1,6.16%,-9.17% (inactive)
CCC1CCCCN1C(=S)NC(=O)c1ccco1 (stereo not drawn),-3.85%,-2.4% (inactive)
O=CNc1cc(-c2ccc(C(=O)N3CCOCC3)cc2)cn2c(-c3ccc(F)cc3)cnc12,-10.1%,16.1% (inactive)
CC(=O)NC(c1ccccc1)c1nc(-c2cccc(C(C)C)c2)cs1 (stereo not drawn),-1.3%,8.58% (inactive)
CC1CCC2(CC1)NC(=O)N(CC(=O)c1ccc3c(c1)OCO3)C2=O (stereo not drawn),5.46%,-2.45% (inactive)
COc1cccc(NC(=O)c2cc(S(=O)(=O)N3CCc4ccccc43)cn2C)c1,-2.57%,-1.15% (inactive)
CCC(=O)N1CCN(c2ccccc2NC(=O)COc2cccc(C)c2C)CC1,-0.0457%,-24.8% (inactive)
Cc1cccc(-n2ncc(Cl)c(Cl)c2=O)c1,-35.3%,75.4% (active)
COc1cccc(NC(=O)C2(C)CCN2Cc2ccccc2Cl)c1 (stereo not drawn),10.6%,-19.4% (inactive)
CCCCc1ccc(S(=O)(=O)NC(=O)C2(C)CCN2C(=O)c2c(C)noc2C)cc1 (stereo not drawn),2.79%,0.354% (inactive)
O=c1c(Cl)c(NC2CC2)cnn1-c1ccccc1,-5.81%,-2.29% (inactive)
O=C(COC(=O)/C=C/c1ccc(Cl)cc1)NC1CCS(=O)(=O)C1 (stereo not drawn),-1.68%,1.31% (inactive)
CC1(C)CC(=O)C=C(c2ccccc2CO)C1=O,-1.17%,-16.1% (inactive)
O=C(C[C@H]1C[C@H](C(=O)N2CCOCC2)[C@@]2(CCC3CCCC3)c3[nH]c4ccc(Cl)cc4c3CCN2C1=O)NCc1ccco1,8.62%,28.1% (inactive)
C(=N\N1CCN(c2ccccn2)CC1)/C1=C(N2CCOCC2)C(=C/c2ccccc2)/CC1,12.6%,8.28% (inactive)
NC(=O)c1ccccc1N(Cc1ccccc1)S(=O)(=O)c1ccccc1,-8.47%,2.63% (inactive)
